Among all 360,000 compounds or so, about 2,400 (0.67%) were called active. The full list was thinned out, with actives kept by preference. Values without a mark were called inactive.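 Rule for the calls: active = compounds whose normalised, plate-corrected inhibition of enzyme fluorescence in the single-dose primary screen is 50% or more; inactive = the rest.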
target: Fatty acid synthase (Homo sapiens) (UniProt P49327); test: FAS thioesterase domain inhibitors, primary screen, biochemical, fluorescence intensity, uHTS (AID 602261); conditions: recombinant FAS-TE, OMFH fluorogenic substrate, fluorescence endpoint; at 15 µM; hits give high values;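 note: 0% = DMSO with enzyme and 100% = substrate without enzyme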
Sequence (P49327 whole entry, looked up, the tested form may be a part): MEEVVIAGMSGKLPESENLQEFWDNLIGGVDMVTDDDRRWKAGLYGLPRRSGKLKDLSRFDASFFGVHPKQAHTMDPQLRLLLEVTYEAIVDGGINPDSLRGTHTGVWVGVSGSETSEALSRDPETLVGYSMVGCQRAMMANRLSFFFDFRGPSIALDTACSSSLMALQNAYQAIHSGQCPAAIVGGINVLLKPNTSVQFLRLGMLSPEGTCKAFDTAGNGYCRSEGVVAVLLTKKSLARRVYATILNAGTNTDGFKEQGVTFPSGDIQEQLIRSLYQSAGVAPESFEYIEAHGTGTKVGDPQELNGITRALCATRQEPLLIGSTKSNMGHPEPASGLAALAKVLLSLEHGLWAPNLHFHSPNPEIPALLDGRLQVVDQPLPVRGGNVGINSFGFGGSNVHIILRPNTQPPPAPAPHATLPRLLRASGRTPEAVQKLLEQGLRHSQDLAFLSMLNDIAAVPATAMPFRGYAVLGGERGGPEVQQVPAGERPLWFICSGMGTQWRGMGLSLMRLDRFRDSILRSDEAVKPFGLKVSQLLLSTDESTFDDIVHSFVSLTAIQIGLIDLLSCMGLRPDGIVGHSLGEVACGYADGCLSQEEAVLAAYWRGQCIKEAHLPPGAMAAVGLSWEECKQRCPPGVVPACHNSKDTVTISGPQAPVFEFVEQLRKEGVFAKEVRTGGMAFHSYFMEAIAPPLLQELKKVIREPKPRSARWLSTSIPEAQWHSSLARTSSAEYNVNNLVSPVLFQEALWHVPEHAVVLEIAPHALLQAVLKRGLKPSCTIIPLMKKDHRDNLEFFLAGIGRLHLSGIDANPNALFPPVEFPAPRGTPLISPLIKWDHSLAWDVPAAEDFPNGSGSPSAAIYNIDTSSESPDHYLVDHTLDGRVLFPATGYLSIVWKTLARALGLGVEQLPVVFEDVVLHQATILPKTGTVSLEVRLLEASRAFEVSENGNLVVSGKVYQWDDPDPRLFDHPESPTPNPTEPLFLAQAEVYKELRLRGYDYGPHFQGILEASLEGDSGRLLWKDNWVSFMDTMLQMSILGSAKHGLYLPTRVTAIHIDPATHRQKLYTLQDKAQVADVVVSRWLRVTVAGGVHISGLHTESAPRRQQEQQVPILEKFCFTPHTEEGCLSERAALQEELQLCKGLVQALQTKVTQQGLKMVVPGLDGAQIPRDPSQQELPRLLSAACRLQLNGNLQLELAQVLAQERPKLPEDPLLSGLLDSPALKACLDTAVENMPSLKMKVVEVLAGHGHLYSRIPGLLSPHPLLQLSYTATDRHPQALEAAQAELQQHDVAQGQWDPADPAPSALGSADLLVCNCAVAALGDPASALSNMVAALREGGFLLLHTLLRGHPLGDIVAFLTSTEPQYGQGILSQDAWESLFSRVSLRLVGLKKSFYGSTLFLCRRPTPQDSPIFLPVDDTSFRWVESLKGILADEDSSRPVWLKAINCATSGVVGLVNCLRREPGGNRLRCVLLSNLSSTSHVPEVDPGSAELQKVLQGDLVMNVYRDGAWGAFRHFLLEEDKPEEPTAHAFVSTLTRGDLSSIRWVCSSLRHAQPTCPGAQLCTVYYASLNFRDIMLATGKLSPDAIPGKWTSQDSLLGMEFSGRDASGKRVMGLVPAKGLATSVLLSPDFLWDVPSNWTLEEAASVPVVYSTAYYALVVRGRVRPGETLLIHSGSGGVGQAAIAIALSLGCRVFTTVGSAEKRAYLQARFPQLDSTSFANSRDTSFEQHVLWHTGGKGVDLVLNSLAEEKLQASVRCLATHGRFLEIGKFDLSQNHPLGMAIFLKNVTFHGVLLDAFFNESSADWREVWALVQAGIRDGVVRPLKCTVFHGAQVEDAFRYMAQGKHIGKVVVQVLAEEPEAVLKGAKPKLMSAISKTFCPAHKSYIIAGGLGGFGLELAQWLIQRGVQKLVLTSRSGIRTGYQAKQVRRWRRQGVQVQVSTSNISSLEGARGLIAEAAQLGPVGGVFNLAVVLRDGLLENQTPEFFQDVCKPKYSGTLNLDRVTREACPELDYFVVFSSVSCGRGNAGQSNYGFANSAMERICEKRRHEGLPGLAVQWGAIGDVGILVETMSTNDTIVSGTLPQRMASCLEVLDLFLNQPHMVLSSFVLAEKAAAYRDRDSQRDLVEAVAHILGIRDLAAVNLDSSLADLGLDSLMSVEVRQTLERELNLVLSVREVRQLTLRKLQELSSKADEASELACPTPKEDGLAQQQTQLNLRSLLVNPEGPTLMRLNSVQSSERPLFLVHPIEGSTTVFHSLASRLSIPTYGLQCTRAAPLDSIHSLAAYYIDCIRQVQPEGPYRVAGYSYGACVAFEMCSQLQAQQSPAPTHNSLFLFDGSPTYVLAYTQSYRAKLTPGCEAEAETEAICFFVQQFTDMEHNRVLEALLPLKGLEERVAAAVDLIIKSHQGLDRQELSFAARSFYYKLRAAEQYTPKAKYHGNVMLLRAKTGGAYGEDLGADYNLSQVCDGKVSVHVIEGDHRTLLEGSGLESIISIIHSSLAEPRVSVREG

Row | Structure (SMILES) | inhibition
1 | O=C1NCN(c2ccccc2)C12CCN(C(c1cccs1)c1nnnn1C1CCCCC1)CC2 (stereo not given) | 14.5%
2 | O=C(NC1CCCCC1)N1Cc2cc(N3CCCCC3)ccc2-n2nncc2C1 | -2.8%
3 | CCOC(=O)C(O)(c1ccc(N=Cc2ccccc2O)c(C)c1)C(F)(F)F (stereo not given) | -4.3%
4 | O=c1[nH]c2ccccc2n1C1CCN(C(c2ccnc3ccccc23)c2nnnn2Cc2ccccc2)CC1 (stereo not given) | 5.1%
5 | CC(C)Oc1cccc(C(=O)C2CCCN(C3CCOCC3)C2)c1 (stereo not given) | -0.1%
6 | CCOC(=O)[C@]12Cc3cc(OC)ccc3[C@H]1N(C(C)C)C(=O)c1ccccc12 | 36.7%
7 | CCOc1ccc(CN(CCCl)CCCl)cc1C(=O)OC | -5.1%
8 | CC(=O)c1ccc(OC(NC(=O)Cc2ccccc2)C(Cl)(Cl)Cl)cc1 (stereo not given) | 11.2%
9 | COc1cccc(C(c2nnnn2-c2ccc3c(c2)OCCO3)N2CCC3(CC2)C(=O)NCN3c2ccccc2)c1OC (stereo not given) | 62% (active)
10 | Cc1ccc(-c2cc(C(=O)N3CCC4(CC3)OCCO4)no2)cc1 | 1.5%
11 | O=c1[nH]c2ccccc2n1C1CCN(C(c2ccccc2)c2nnnn2Cc2ccccc2)CC1 (stereo not given) | 18.3%
12 | O=C1C2(Cl)C3(Cl)C4(Cl)C(Cl)(Cl)C5(Cl)C3(Cl)C1(Cl)C5(Cl)C24Cl (stereo not given) | 72.1% (active)
13 | c1cncc(CNCCc2c[nH]c3ccccc23)c1 | 5.2%
14 | COc1ccc(-n2nnnc2C(c2cccc3ccccc23)N2CCC(n3c(=O)[nH]c4ccccc43)CC2)cc1 (stereo not given) | 87.1% (active)
15 | CN(C)CC1CCCCC1OC(=O)c1ccc(Cl)c(Cl)c1 (stereo not given) | -3.1%
16 | CCCCCCCCCCCCn1ccc(=N)cc1 | -0.8%
17 | COC(=O)C1=C(c2ccc3ccccc3c2)C[C@@H]2CC[C@H]1N2C(=O)NCCO | -1.8%
18 | O=C(O)CCn1cc(C=C2C(=O)NC(=S)NC2=O)c(-c2cccc(Br)c2)n1 | -3.4%
19 | COc1ccc2c(c1O)-c1cccc3c1[C@@H](C2)N(C)CC3 | -2.4%
20 | CCOC(=O)[C@]12Cc3ccccc3[C@H]1N(C1CCCCC1)C(=O)c1cc(OC)ccc12 | 67.5% (active)

From PubChem BioAssay AID602261 (Sanford-Burnham Center for Chemical Genomics, 2012)
